# Measurements from PubChem BioAssay (NCI).
# The panel holds about 83,000 compounds, 20% with a hit somewhere; the sample as a whole holds those more often.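 Values shown are percent growth following 48 h exposure of cells in 96-well plates to a single concentration of compound; below 10 was considered active.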 Activity calls are given as the source filed them.
# System: MDA-MB-468 breast
# Experiment: NCI-60 one-dose screen, 48 h (100 = growth as untreated, 0 = no growth, -100 = all killed)
# Conditions: 10 µM unless noted
row,SMILES,growth
1,FC(F)(F)c1nc2c(NCc3ccc(-c4ccccc4)cc3)cccc2[nH]1,70.2% (inactive)
2,Cc1c2c[n+](C(C)C)ccc2c(C)c2c1[nH]c1ccccc12,-37% (active)
3,O=C1c2cc3c(cc2-c2c1c1ccc(Cl)cc1c(=O)n2CCCNCCO)OCO3,-91.6% (active)
4,CCOC(=O)CSc1c(-c2ccccc2)c2cc(Cl)ccc2[nH]c1=O,98% (inactive)
5,COc1cc(C2CC(c3ccc(Nc4ccnc5cc(Cl)ccc45)cc3)=NN2c2ccc(Cl)cc2)cc(OC)c1OC (stereo not given),41.9% (inactive)
6,Cc1cc2nc3ccc(N=Nc4ccc(N(C)C)cc4)cc3n(-c3ccccc3)c-2cc1=N,-89.4% (active)
7,O=C1Nc2cc(OC(F)(F)F)ccc2Oc2ccc(-c3ccnc(N4CC[C@H](O)C4)c3)cc21,-28.9% (active)
8,O=C1Nc2ccc(Cl)cc2/C1=C/c1cccs1,-4.25% (active)
9,CCCn1cnc2c(c1=N)C(c1ccc(F)cc1)c1sc3c(C)cccc3c1O2 (stereo not given),-26.7% (active)
10,Ic1ccc(SSc2ccc(I)cc2)cc1,108% (inactive)
11,COCCN(C(=O)Cc1cccs1)C(C(=O)NCc1ccc(OC)cc1)c1ccc(C(C)C)cc1 (stereo not given),90.7% (inactive)
12,CN1C(=O)/C(=C/c2ccc(C(=O)Nc3ncc(Cc4ccccc4Cl)s3)cc2)SC1=S,40.3% (inactive)
13,Clc1cccc(Cl)c1/C=C/c1cc(/C=C/c2c(Cl)cccc2Cl)[nH]n1,12.4% (inactive)
14,C/C(=N\Nc1ccccc1)c1ccc(NC2=CC(=O)c3ccccc3C2=O)cc1,35.7% (inactive)
15,COc1cc2c(cc1OC)C(C)N(S(N)(=O)=O)CC2 (stereo not given),99.6% (inactive)
16,O=C(NCCc1ccccc1)Nc1ccc2cc3ccc(NC(=O)NCCc4ccccc4)cc3nc2c1,-5.36% (active)
17,CC(C)(C)[Si](C)(C)OC1[C@@H](O[Si](C)(C)C(C)(C)C)[C@@H](CNC(=O)NC(=O)NC(=O)CI)O[C@H]1n1cnc2c(NC(=O)Nc3ccccc3)ncnc21 (stereo not given in full),75.5% (inactive)
18,N#Cc1c(-c2ccc(F)cc2)nc2c(C#N)c(Nc3ccccc3)nn2c1N,103% (inactive)
19,COc1ccc(C2C3=C(COC3=O)N(CCO)c3cc4c(cc32)OCO4)cc1OC (stereo not given),8.1% (active)
20,Nc1cc2c(cc1Cl)-c1ccc(Cl)cc1C2=O,86.1% (inactive)

row,SMILES,growth
1,CC(NC(=O)c1ccccc1)C(=O)Nc1ccccc1 (stereo not given),109% (inactive)
2,CC(C)c1ccc2c(c1)CC[C@H]1[C@](C)(C(=O)OCC#CCN3CCCC3)CCC[C@]21C,52.4% (inactive)
3,NC(N)=Nc1ccc(Nc2cccc(Oc3ccc(Cl)c(C(F)(F)F)c3)c2)cn1,8.19% (active)
4,CC(C)(O)C#CC#CC(C)(C)O,97.7% (inactive)
5,CNC(=O)c1cc(Oc2ccc3c(c2)sc2nc(-c4ccc(N(C)C)cc4)cn23)ccn1,36.5% (inactive)
6,C[C@H](CCC(=O)O)[C@H]1CC[C@H]2[C@@H]3CC[C@@H]4/C(=C\c5ccco5)C(=O)/C(=C\c5ccco5)C[C@]4(C)[C@H]3CC[C@]12C,41.1% (inactive)
7,Cc1cc(=O)[nH]c(=O)n1Cc1cn(-c2c3ccccc3nc3ccccc23)nn1,-66.7% (active)
8,COc1ccc(-c2cc(-c3ccccc3)nc(SCCCC(=O)NO)n2)cc1,-50.5% (active)
9,Cc1cc(C)c(N2C(=O)CC(Nc3ccc(Cl)cc3Cl)C2=O)c(C)c1 (stereo not given),96.1% (inactive)
10,COc1cc(/C=C2\C(=O)N(Cc3ccc(Cl)cc3)c3ccccc32)cc(OC)c1OC,-18.3% (active)
11,COc1cc(N)c2ncccc2c1SC,107% (inactive)
12,N#Cc1c(N)nnn1Cc1cc(=O)oc2ccc(O)cc12,101% (inactive)
13,Cn1cnc2c(N3CCN(C(=O)OCc4ccc5c(Cl)cc(Cl)c(O)c5n4)CC3)nc(Cl)nc21,72.5% (inactive)
14,C[C@H](C(=O)N(CCc1ccc(Cl)c(Cl)c1)Cc1cncs1)[C@@H]1CC[C@H](C[C@H](C)n2cc(CN3CCC(c4ccc(Cl)cc4)CC3)nn2)O1,90.3% (inactive)
15,CCCCCCCC/C=C\CCCCCCCC(=O)Oc1cccc2cccnc12,121% (inactive)
16,C=C(C)[C@@H]1CC[C@]2(C(=O)O)CC[C@]3(C)[C@H](CC[C@@H]4[C@@]5(C)C[C@@H](CC#Cc6ccccc6)C(=O)C(C)(C)[C@@H]5CC[C@]43C)[C@@H]12,19.8% (inactive)
17,O=C(/C=C/c1cccc2ccccc12)Nc1ncc(Cc2ccccc2)s1,-14.4% (active)
18,CC(=O)Nc1nc(C)c(C(=O)NNS(=O)(=O)c2ccccc2)s1,107% (inactive)
19,CCc1ccc(-c2cn3ccnc3c(-c3ccc4ncn(Cc5ccccc5)c4c3)n2)cc1,82.8% (inactive)
20,COc1cccc(-n2cc(-c3nc(Nc4cc(C)[nH]n4)c4ccccc4n3)nn2)c1,48.1% (inactive)
